High-throughput results from PubChem BioAssay.
JMJD2C inh – inhibitors of GASC-1 histone demethylase, primary screen, biochemical, fluorescence, DELFIA europium | inhibition, % at 2.35 µM | 330,000 compounds, 0.069% hits | AID 2099, 2009 | Lysine-specific demethylase 4C (Homo sapiens), Q9H3R0 | GST-JMJD2C(1-420) H3K9me3 demethylation;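 active means more than half of a compound's replicate wells show inhibition beyond 50%, single wells judged on their own value; inconclusive means some, but no more than half, of replicates pass 50% inhibition; inactive means no replicate passes 50% inhibition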;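 further: signal counts dimethyl H3K9 product captured on neutravidin plate; 0% = median of DMSO wells and 100% = 0.3 times that DMSO median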
Target sequence (Q9H3R0 1-420 limits assumed): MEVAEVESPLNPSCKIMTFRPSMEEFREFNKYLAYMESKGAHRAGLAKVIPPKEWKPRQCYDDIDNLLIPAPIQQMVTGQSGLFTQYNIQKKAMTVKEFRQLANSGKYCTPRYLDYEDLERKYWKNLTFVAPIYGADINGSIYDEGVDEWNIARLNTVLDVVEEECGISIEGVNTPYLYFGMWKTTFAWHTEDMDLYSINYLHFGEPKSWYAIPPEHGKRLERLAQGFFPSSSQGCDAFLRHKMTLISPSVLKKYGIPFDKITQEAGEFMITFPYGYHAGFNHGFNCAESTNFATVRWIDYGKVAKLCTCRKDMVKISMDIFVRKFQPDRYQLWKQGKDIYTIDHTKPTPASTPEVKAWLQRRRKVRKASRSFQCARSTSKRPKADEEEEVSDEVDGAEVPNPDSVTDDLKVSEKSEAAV
GPR7 antag – GPR7 receptor antagonists, primary screen, cell-based, fluorescence, single concentration; Neuropeptides B/W receptor type 1 (Homo sapiens), P48145; GPR7-expressing cells, fluorescence antagonist assay; inhibition, % at 4.4 µM; 290,000 compounds, 1.1% hits; AID 1861, 2009; in the data active means inhibition above about 16%, passing the limit was not always enough;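 further: cells stimulated with the agonist NPW; 0% = agonist with vehicle and 100% = vehicle without agonist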
VLA-4 inh – inhibition in human VLA-4 binding assay, primary screen, VLA-4 allosteric modulator project, MLPCN library, flow cytometry, VLA-4 expressing cells. 330,000 compounds, 0.2% hits. inhibition, % (about 7 µM as worked out from the volumes in the protocol). Integrin alpha-4 (Homo sapiens), P13612. ligand binding flow cytometry; in the data active means inhibition above about 50%
pCIP destab – p/CIP-EGFP fusion destabilizers, primary screen, fluorescence, F442A cells | Q05BA5 | 16 h | decrease of EGFP signal, % at 10 µM | 290,000 compounds, 0.01% hits | AID 1984, 2009;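 active means EGFP signal decrease of at least 30% at 10 µM or well 3 SD below plate mean, unless failing retest; inactive means the rest, including hits failing retest or dose response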
GPR7 antag cf – GPR7 receptor antagonists, confirmation, cell-based, fluorescence, single concentration; shares compounds with GPR7 antag; GPR7-expressing cells, calcium fluorescence antagonist mode; inhibition, % at 4.4 µM; 2,400 compounds, 52% hits; AID 1952, 2009; in the data active means inhibition above about 24%;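 further: stimulated with the GPR7 agonist NPW; 0% = agonist plus vehicle and 100% = vehicle alone without agonist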
MCHR1 antagonist – MCHR1 antagonists in cells, counter-screen for GPR7 antagonist project, cell-based, fluorescence, human. shares compounds with GPR7 antag. 2,400 compounds, 62% hits. MCHR1-expressing cells, fluorescence antagonist assay. inhibition, % at 4.4 µM; in the data active means inhibition above about 22%;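 further: 0% = vehicle with agonist and 100% = vehicle without agonist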
* = called active by the depositor; i = inactive; ? = inconclusive; . = no result given. Sampled rows, rich in hits. Any-hit rate of the full collection: about 1.2%.

SMILES | JMJD2C inh | GPR7 antag | VLA-4 inh | pCIP destab | GPR7 antag cf | MCHR1 antagonist
NS(=O)(=O)c1ccc(CNC(=O)CSc2ccccc2)cc1 | 2.7 | -4.7 | 2.9 | 7.7 | . | .
N#Cc1c(N)sc2c1CCN(CCc1ccccc1)C2 | -2.2 | -11.2 | -19.7 | -5.8 | . | .
Cc1ccc(NS(=O)(=O)c2ccc(C(=O)NCc3ccccn3)cc2)cc1 | -4.2 | 29.9* | 0.9 | -11.9 | 44.2* | 32.9*
OCC1(Cc2ccc(Cl)cc2)CCN(CCCc2ccccc2)CC1 | 5.3 | 26.0* | 15.2 | -2.4 | 36.5* | 31.4*
O=C1/C(=C\c2cc([N+](=O)[O-])ccc2O)SC(=S)N1Cc1ccc(Cl)cc1 | -11.0 | 35.0* | i | -228.1 | 46.8* | 85.8*
COCCNC(=O)C(c1ccc(F)cc1)N(C(=O)CCC(=O)Nc1nccs1)c1ccc(C)cc1 (stereo not drawn) | -7.6 | 6.1 | -5.5 | -1.2 | . | .
CCCn1c(N)nc2ccccc21 | 3.0 | -1.2 | 13.8 | -1.2 | . | .
Cc1ccc(-c2cc(C(=O)Nc3ccccc3C)c3ccccc3n2)o1 | 0.1 | -3.3 | -8.1 | 1.7 | . | .
O=C(OCc1nnc(-c2ccc(Cl)cc2)o1)c1ccc(O)cc1 | -4.0 | 4.8 | -12.0 | -6.0 | . | .
CN1C2CCC1/C(=C\c1ccccc1F)C(=O)/C2=C/c1ccccc1F | -11.8 | 27.8* | -15.9 | 0.7 | 21.6 | 34.0*
Nc1cccc(S(=O)(=O)Nc2ccc(Br)cc2)c1 | -13.5 | -7.4 | 5.2 | -5.5 | . | .
N#CC(C#N)=C1C=C2C=C(N3CCCCCC3)CCC2CC1 (stereo not drawn) | 0.1 | 71.7* | . | -374.9 | 96.7* | 109.8*
COc1ccc(CN2CCC(CO)(CCOc3ccccc3)CC2)c(OC)c1C | -2.7 | 28.4* | 5.7 | 8.5 | 36.6* | 24.4*
CSc1nnc(-c2ccccc2Cl)n1N | -2.1 | 24.0* | -4.4 | -2.5 | -10.4 | -2.7
CC(C)(C)n1ncc2c(=O)n(Cc3cccc(Cn4cnc5c(cnn5C(C)(C)C)c4=O)c3F)cnc21 | . | . | -0.7 | . | . | .
N#C/C(=C\c1ccccc1)C(=O)NC(=O)Oc1ccccc1 | -1.8 | 3.6 | 2.0 | -5.7 | . | .
COc1ccccc1-c1ccc(SCc2cccc(F)c2)nn1 | -7.4 | 29.0* | 14.3 | -6.4 | 35.9* | 55.6*
CN(C)c1ccc(N=Nc2ccccc2C(=O)OCC(=O)N(C)C2CCCCC2)cc1 | 1.2 | 24.7* | 15.4 | 4.2 | 30.5* | 76.1*
CCCCN1CC(=O)N2[C@H](c3ccc(Cl)cc3)[C@@H]3C(=O)N(CC)C(=O)[C@@H]3[C@]2(Cc2ccccc2)C1=O | 15.3 | -2.6 | -7.5 | -16.2 | . | .
O=C(c1ccc(S(=O)(=O)Nc2ccccc2)cc1)N1CCCC(C(F)(F)F)C1 (stereo not drawn) | 5.0 | 47.8* | 6.6 | -23.4 | 61.1* | 36.2*
COc1ccc2[nH]c3c(c2c1)CCNC3=O | 12.7 | . | 26.0 | . | . | .
CN1CCN(C2=CC3=CC(=C(C#N)C#N)CCC3CC2)CC1 (stereo not drawn) | . | 58.9* | . | -790.5 | 76.5* | 89.9*
COc1ccc(S(=O)(=O)NC(C)C(=O)NCc2ccncc2)cc1C (stereo not drawn) | 2.7 | -21.4 | 10.9 | -7.8 | . | .
Cc1ccc(NS(=O)(=O)c2ccc(C(=O)N3CCCCCCC3)cc2)cc1 | -7.1 | 25.9* | 16.1 | -15.7 | 29.1* | 27.9*
Cn1c(C(=O)OCC(=O)NCc2ccc(F)cc2)cc2occc21 | -5.2 | . | 16.3 | . | . | .
SMILES | JMJD2C inh | GPR7 antag | VLA-4 inh | pCIP destab | GPR7 antag cf | MCHR1 antagonist
COc1ccc(N2CCN(CC(=O)Nc3sccc3C#N)CC2)cc1 | -13.2 | 23.7* | 5.0 | 7.4 | 34.2* | 36.0*
COc1ccc(OC)c(NC(=O)CN2C(=O)C(C)N(c3ccc(C)cc3)C2=O)c1 (stereo not drawn) | -3.0 | . | 11.5 | . | . | .
CCC(C)NCCOc1ccc(C(C)(C)c2ccccc2)cc1 (stereo not drawn) | -3.9 | 21.5* | 4.6 | -26.1 | 27.4* | 30.1*
COc1ccccc1-c1nnc(C2CCN(S(=O)(=O)c3ccc([N+](=O)[O-])cc3)CC2)o1 | 4.3 | 21.2* | -2.1 | -11.1 | 48.2* | 31.7*
Cc1cc(=O)oc2cc(OC(=O)c3ccccc3)ccc12 | 5.2 | . | -6.9 | -6.2 | . | 18.2
COc1ccc(Cl)cc1Nc1nc(N)nc(C(F)(F)F)n1 | -5.7 | 4.5 | -2.5 | -2.7 | . | .
